Test [1] is described as follows: NCI Yeast Anticancer Drug Screen. Data for the rad50 strain (AID 155).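 Note: 0% = growth of vehicle-only cultures of the same strain.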 As to conditions: S. cerevisiae rad50 strain growth inhibition; at 50.0 µM; active compounds read high. The essentials:
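Inhibition values express reduced yeast growth in compound-treated cultures relative to vehicle-treated controls.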

A short description of test [2]: NCI Yeast Anticancer Drug Screen. Data for the mec2-1 strain (AID 157). As to conditions: S. cerevisiae mec2-1 strain, at 50.0 µM, active compounds read high. The essentials: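 Yeast mec2-1 mutant treated with compound. Readout: growth inhibition vs vehicle controls.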
Test [3] in a line: NCI Yeast Anticancer Drug Screen. Data for the sgs1 mgt1 strain (AID 161).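 Note: 0% = growth of cultures given vehicle only.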 As to conditions: S. cerevisiae sgs1 mgt1 strain, at 50.0 µM, active compounds read high. An outline of the steps:
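Test agents were incubated with a DNA-repair-mutant yeast strain. Growth was then read and compared against vehicle-treated controls.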

The nature of test [4]: NCI Yeast Anticancer Drug Screen. Data for the cln2 rad14 strain (AID 165).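 Note: 0% = growth equal to vehicle treated cultures.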 Particulars: S. cerevisiae cln2 rad14 strain, at 50.0 µM, active compounds read high. The essentials: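 cln2 rad14 yeast strain; compound exposure; growth inhibition read vs vehicle controls.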
A short description of test [5]: NCI Yeast Anticancer Drug Screen. Data for the bub3 strain (AID 167). As to conditions: S. cerevisiae bub3 mutant strain, at 50.0 µM, active compounds read high. An outline of the steps:
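Steps: expose the mutant yeast strain to compound; grow alongside vehicle-treated cultures; measure growth; express inhibition against the vehicle cultures.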

Test [6] can be described thus: NCI Yeast Anticancer Drug Screen. Data for the mlh1 rad18 strain (AID 175). Particulars: S. cerevisiae mlh1 rad18 strain growth inhibition; at 50.0 µM; active compounds read high. The essentials: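 Yeast w/ defined DNA-repair lesions; compound exposure; growth vs vehicle controls → % inhibition.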

About 79,000 compounds went through this panel and 15% of them were active in at least one assay; those are over-represented in the sample as a whole. Unmarked numbers belong to inactive results. Activity calls are given as the source filed them. Cut-off read from the data, not from the text of the source: active = growth inhibition above about 70%; inactive = the rest.

As to `c1cc2c3c(c1)ccc1ccc4cccc(c4c13)O2`, the growth inhibition in test [1] is -26.4%; in test [2], -2.4%; in test [3] it was -24.2%; in test [4], -0.7%; in test [5], -3.45%; in test [6], -47.9%.
In the case of `CC[C@H]1OC(=O)[C@H](C)[C@@H](OC2CC(C)(OC)C(O)C(C)O2)[C@H](C)[C@@H](OC2OC(C)CC(N(C)C)C2OC(=O)CCC2CCCC2)[C@](C)(O)C[C@@H](C)C(=O)[C@H](C)[C@@H](O)[C@]1(C)O` (stereo not given in full), the growth inhibition is 3.25% in test [1]; -6.95% in test [2]; 4.05% in test [3]; 0.65% in test [4]; 7.3% in test [5]; -9.55% in test [6].
Regarding `ClCCOc1ccc2ccccc2c1`, the growth inhibition in test [1] is 13.4%; in test [2], -6.1%; in test [3] it was 0.55%; in test [4] it was 4.05%; in test [5], 0.5%; in test [6] it was 12.1%.
Take `COc1cc(/C=C2\C=Cc3ccccc32)ccc1N(C)C`: the growth inhibition in test [1] is 5.45%; in test [2], -13.2%; in test [3], -6.85%; in test [4], -54.4%; in test [5] it was 3.8%; in test [6], -15.5%.
Take `CC(C)C(C(=O)O)N(CC1(O)OCC(O)C(O)C1O)N=O` (stereo not given): the growth inhibition in test [1] was -0.2%; in test [2] it was -18.4%; in test [3] it was -2.85%; in test [4] it was 0.1%; in test [5], -11.1%; in test [6] it was -12.9%.
For the compound `N#CCCn1cnc2c(Cl)ncnc21`, the growth inhibition in test [1] was -10.2%; in test [2], 5.15%; in test [3], -18.2%; in test [4] it was -12.7%; in test [5], -7%; in test [6], -2.6%.
Take `Cc1ccc(N2C3=C(CC4=C2CC(C)(C)CC4=O)C(=O)CC(C)(C)C3)cc1`: the growth inhibition in test [1] is -29.6%; in test [2], -25.1%; in test [3], -21.1%; in test [4], -15.9%; in test [5], -33.8%; in test [6] it was -24.9%.
Take `Cc1cc(C(O)CCCc2ccccc2)cc(C)c1O` (stereo not given): the growth inhibition was 37.6% in test [1]; 6.4% in test [2]; 3.7% in test [3]; 34.4% in test [4]; 42% in test [5]; 5.1% in test [6].
Turning to `O=C(c1ccccc1)N1C(=S)N=C(Nc2ccccc2)C1=Nc1ccccc1`, the growth inhibition is -15.8% in test [1]; -27.1% in test [2]; -9.8% in test [3]; -30.3% in test [4]; -20.9% in test [5]; -35.9% in test [6].
For `O=c1ccc(-c2ccccc2)n[nH]1`, the growth inhibition in test [1] was -25.4%; in test [2], -0.2%; in test [3] it was -28.3%; in test [4], 5%; in test [5], -25.8%; in test [6], -23.9%.
For the compound `O=S(/N=C/c1ccccc1)c1ccc(Cl)cc1` (stereo not given), the growth inhibition in test [1] is -7.6%; in test [2], 4.5%; in test [3], 12.4%; in test [4] it was 13.9%; in test [5], 9.4%; in test [6] it was 13%.
`O=C1OC(c2ccccc2)=N/C1=C/c1c(-c2ccccc2)c(-c2ccccc2)c2n1CCC2`: the growth inhibition in test [1] was 21.9%; in test [2], 9.75%; in test [3] it was 3.05%; in test [4] it was 25.5%; in test [5], -4.45%; in test [6], 18.6%.
As to `O=C1C=C(Nc2nc(C(=O)O)cc(=O)[nH]2)c2ccccc2C1=O`, the growth inhibition in test [1] is 8.7%; in test [2], -15.2%; in test [3], -29.3%; in test [4] it was 15.9%; in test [5], -25.6%; in test [6], -24.6%.
Regarding `Nc1nc(SCc2ccccc2Cl)cc(C(=O)O)n1`, the growth inhibition in test [1] was 31.6%; in test [2], 34.7%; in test [3], 47.2%; in test [4] it was 4.15%; in test [5] it was 44%; in test [6] it was 53%.
With `CC(N)(Cc1c[nH]c2ccccc12)C(=O)O` (stereo not given), the growth inhibition in test [1] was -13.3%; in test [2] it was -43.5%; in test [3] it was -16.1%; in test [4] it was -26.9%; in test [5] it was -15.8%; in test [6], -19.4%.
Take `O=C(NNC(=O)c1cccc(F)c1)c1ccccc1`: the growth inhibition in test [1] was -25.8%; in test [2], -4.25%; in test [3] it was -22.9%; in test [4], -6.05%; in test [5], -12.8%; in test [6], 5.2%.
`O=C(NCc1ccccc1)/C(=C/c1ccc2c(c1)OCO2)NC(=O)c1ccccc1`: the growth inhibition in test [1] is -42%; in test [2], -50.1%; in test [3] it was -28.5%; in test [4], -6.2%; in test [5] it was -15.2%; in test [6] it was -22.2%.
On to `O=c1[nH]c(Sc2ccccc2)nc2ccccc12`, for which the growth inhibition in test [1] was 15.7%; in test [2] it was 9.45%; in test [3], 13.1%; in test [4], -58.1%; in test [5] it was 18.2%; in test [6], 7.25%.
Turning to `Nc1cccc2c1C(=O)c1c(N)cccc1C2=O`, the growth inhibition in test [1] is 99.3% (active); in test [2] it was 99.4% (active); in test [3], 94.7% (active); in test [4], 98.7% (active); in test [5], 99.2% (active); in test [6], 99.1% (active).
For the compound `C/C=C/C(=O)OCCC(C)OC(=O)/C=C/C` (stereo not given), the growth inhibition in test [1] is 26.1%; in test [2] it was -30.4%; in test [3], 19.4%; in test [4], 17.4%; in test [5] it was 15.9%; in test [6], 5.25%.

For the origin of these results see PubChem BioAssay (NCI).
